The source of these data is PubChem BioAssay.

The structures appear in SMILES notation. Values without a mark were called inactive. No rule for the calls is given here.

For the assay, the target named is Pantothenate synthetase (Mycobacterium tuberculosis (strain ATCC 25618 / H37Rv)) (UniProt P9WIL5). The experiment in a line: Recombinant Mtb pantothenate synthetase (PanC) inhibitors, coupled enzyme, confirmatory (AID 375).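 Also: 0% = full reaction with vehicle and 100% = no enzyme background.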 As to conditions: coupled enzyme assay; at 10 µM, hits give high values.
Pantothenate synthetase (Mycobacterium tuberculosis (strain ATCC 25618 / H37Rv)), sequence (P9WIL5 whole entry, looked up): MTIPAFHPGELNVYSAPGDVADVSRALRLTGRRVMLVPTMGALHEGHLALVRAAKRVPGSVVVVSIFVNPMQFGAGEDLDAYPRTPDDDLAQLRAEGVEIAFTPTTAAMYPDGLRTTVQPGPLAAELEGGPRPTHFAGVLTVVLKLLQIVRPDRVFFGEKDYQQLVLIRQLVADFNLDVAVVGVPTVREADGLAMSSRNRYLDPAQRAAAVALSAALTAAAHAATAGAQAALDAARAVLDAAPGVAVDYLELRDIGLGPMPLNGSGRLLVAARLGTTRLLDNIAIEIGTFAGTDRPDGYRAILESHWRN
Consider `Cc1nc2sc(C(c3ccco3)N3CCN(c4ccccc4F)CC3)c(O)n2n1` (centres undefined), for which the inhibition was 0%. Under `Cc1ccccc1-c1nc(CN2CCC(C(=O)N3CCC(C(N)=O)CC3)CC2)c(C)o1` stands 0%. In the case of `N#Cc1nc(COc2ccccc2)oc1NCCN1CCOCC1` it was 0%; in that of `CCN(C(C)=O)c1nnc(CSc2nc3ccccc3s2)s1`, 5%; in that of `COc1ccc(Cl)c(N2CCN(CCCNC(=O)Nc3ccc(C)cc3)CC2)c1`, 0%. With `CC(C)(C)NCC(O)c1cc(O)cc(O)c1` (centres undefined), the inhibition is 0%. Take `CC1CCc2c(sc(N)c2C(N)=O)C1` (centres undefined): the inhibition is 0%. Under `O=C(c1cc(-c2ccco2)nn1-c1cccc(Cl)c1)N1CCCCC1` stands 8%; under `CCOC(=O)c1cccc(NC(=O)CSc2nnc(C3CCCCC3)n2C)c1`, 2%.

In the case of `COCCCNC(=O)CC(NS(=O)(=O)c1ccc(Cl)cc1)c1ccco1` (centres undefined), the inhibition is 0%.

For `Cc1ccc(OCC2Cn3c(nc4c3c(=O)n(C)c(=O)n4C)O2)cc1` (centres undefined), the inhibition was 0%. Consider `CCOc1ccc(Cn2nnc(C(=O)NCc3ccc(OC)cc3)c2N)cc1`, for which the inhibition is 2%. Under `COc1ccc(S(=O)(=O)C(C#N)c2nc3ccccc3nc2N2CCCC(C)C2)cc1` (centres undefined) stands 0%; under `O=C(c1ccco1)N1CCN(C(=O)C2CC(c3ccc(F)cc3)=NO2)CC1` (centres undefined), 0%; under `COc1ccc(N2CCN(C(c3cccc(OC)c3OC)c3nnnn3C3CCCC3)CC2)cc1` (centres undefined), 0%.

In the case of `CC1=C(C(=O)N2CCOCC2)C(c2ccsc2)C2=C(CCCC2=O)N1` (centres undefined), the inhibition was 0%.

In the case of `Cc1cc(C)n(Cc2cc(C)c(Cn3nc(C)cc3C)cc2C)n1`, the inhibition was 3%. In the case of `CCOC(=O)c1c(NCc2ccc3c(c2)OCO3)c2ccccc2[nH]c1=O` it was 0%; in that of `COc1ccc(S(=O)(=O)NC(CC(=O)NCc2ccco2)c2ccco2)cc1` (centres undefined), 3%; in that of `O=S(=O)(c1cccc(-c2nnco2)c1)N1CCCC1`, 0%.

`COc1ccc(OC)c(NC(=O)c2nnn(Cc3ccc(Br)cc3F)c2N)c1`: the inhibition is 0%. Under `O=c1oc2ccccc2c(O)c1CN1CCCCC1` stands 0%; under `CCCc1cc(C(=O)Nc2sc(C)c(C)c2C(=O)OCC)no1`, 3%; under `CC1CN(c2nc(-c3ccccc3)nc3ccccc23)CC(C)O1` (centres undefined), 0%.
